Reference: the supplement of paper PMC3334620
The full ranking holds about 33,000 sequences; the median of “E-score (-0.5 to 0.5)” is about -0.011, and the highest 2% start at about 0.28. This is one part of a sample in which the highest values are shown more often than they occur.

The sequences below were run against T1, Gcr1 (UniProt P07261) (assay: PBM E-score (8-mer binding enrichment) (E-score (-0.5 to 0.5)); higher = stronger / more preferred TF binding). Details: protein concentration: 100 nM; construct: GST-full length.
T1 sequence: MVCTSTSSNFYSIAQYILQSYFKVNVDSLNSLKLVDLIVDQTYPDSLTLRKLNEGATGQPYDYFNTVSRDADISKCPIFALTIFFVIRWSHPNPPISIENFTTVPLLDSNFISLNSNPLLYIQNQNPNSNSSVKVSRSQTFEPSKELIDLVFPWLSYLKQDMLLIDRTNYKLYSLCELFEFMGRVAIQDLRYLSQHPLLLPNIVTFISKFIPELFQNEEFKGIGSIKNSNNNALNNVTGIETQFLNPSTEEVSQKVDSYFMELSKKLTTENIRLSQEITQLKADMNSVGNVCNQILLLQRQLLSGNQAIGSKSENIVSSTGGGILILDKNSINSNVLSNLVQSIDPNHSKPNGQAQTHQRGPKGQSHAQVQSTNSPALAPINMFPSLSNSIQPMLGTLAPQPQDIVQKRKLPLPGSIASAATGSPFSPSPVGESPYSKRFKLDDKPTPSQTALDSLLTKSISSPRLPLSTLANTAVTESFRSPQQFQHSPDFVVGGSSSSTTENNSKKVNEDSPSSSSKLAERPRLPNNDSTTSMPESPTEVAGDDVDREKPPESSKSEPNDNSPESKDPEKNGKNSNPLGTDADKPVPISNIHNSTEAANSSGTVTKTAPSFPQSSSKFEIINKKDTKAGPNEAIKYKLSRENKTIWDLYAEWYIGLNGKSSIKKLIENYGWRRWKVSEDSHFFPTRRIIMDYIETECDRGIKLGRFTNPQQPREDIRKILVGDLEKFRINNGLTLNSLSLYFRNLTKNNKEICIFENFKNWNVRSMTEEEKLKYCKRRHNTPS
Procedure: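 Universal 'all 10-mer' protein binding microarrays (Agilent AMADID 015681) probed with GST-tagged S. cerevisiae TFs (full-length or DBD) made by in vitro transcription/translation (PURExpress), about 100-200 nM. Bound TF was detected with fluorescent anti-GST. Each ungapped 8-mer (which stands for itself and its reverse complement) is scored by the PBM enrichment score (E-score), a modified Wilcoxon-Mann-Whitney statistic from -0.5 to +0.5, computed with the Universal PBM Analysis Suite. Scale: above 0.35 generally sequence-specific binding.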

Sequence | PBM E-score
GCAGGTAA | 0.0517
CTCTTCAA | 0.00436
GCCATCCC | -0.173
CCCCAGAA | 0.288
CAAATGGG | -0.0381
CGAAGTAC | -0.022
AAGCGTCG | 0.0188
GATCCCCC | 0.176
CACCACCG | -0.0609
CTGGCGGC | 0.265
CCCTCCGG | -0.0226
ACAGCGTC | -0.0458
AACAGACC | -0.179
CGAATGTA | -0.0414
ACGTAGCA | -0.079
GAGGATGA | -0.0555
CCGAACTC | -0.0172
CGTGAACG | 0.0112
AACGTCGC | -0.00983
GGTCGGAC | -0.206
AGAGCATG | -0.0857
CCTGAGAC | -0.0674
CGCTGCCG | 0.175
ACTATTTA | 0.293
ATGGCGGC | 0.0606

Sequence | PBM E-score
ACGTAGCT | 0.282
CAGGCGCA | -0.0694
ACAGTCCA | -0.304
GCCAAGAA | 0.124
GAAGAGCA | -0.0362
CCAGGCCG | -0.117
TCATCCAA | -0.114
AAAGCTAC | -0.0941
GCAGCTGA | 0.336
CGGGATAC | 0.304
GAGGACAC | -0.225
ATAGTGAA | -0.116
ATGGGTGG | -0.0217
CCGCAGCC | 0.223
GATCACCA | -0.0057
AGATACCA | 0.246
AATCTTGA | 0.1
CAAAGTGG | 0.00098
AAAAGTGG | 0.381
ATGGATCC | 0.278
TAATAGGA | 0.278
AGCACCCA | 0.351
CGGGAACG | -0.0928
CGGAGTAC | -0.243
CGACATTA | 0.306

Sequence | PBM E-score
ACACTTAG | -0.0488
CTGTTCCC | -0.0872
CTGGATAC | 0.135
AGTCTCGC | -0.154
AATAGCCG | -0.0191
CAGATTCG | 0.037
GCCGTCCC | -0.0711
AATGGTGC | 0.208
CACTGATC | -0.142
AGACCTCC | -0.282
AGTGGCTC | 0.218
GCGCCTAA | 0.407
GATAACCC | -0.017
CCGATGAC | -0.0977
TCTAGGAA | 0.105
AAATTTTA | 0.126
CGGAGTCA | -0.00995
CACAATGA | 0.0838
CACGAAGC | 0.311
ACGCAGCA | -0.0163
ACTACTCC | 0.0438
AAGCACCC | 0.283
CGACTGGA | 0.316
AAGATTAA | 0.233
AAGGTTGT | 0.0394

Sequence | PBM E-score
CCACCATC | 0.0892
AGTCTTCG | -0.124
GGCAATGA | -0.202
ATCCGACA | -0.019
CTGTATCC | 0.207
AGGTGCCA | 0.191
CTACCGTC | -0.0298
TGGCGCAA | -0.0289
GTATCCCA | 0.339
CTGGCTTC | 0.362
GGCGCCGA | 0.286
CCGGGGAA | 0.0357
ACACGCCA | -0.163
GGTGTGAA | -0.0292
AAAAGACG | 0.131
CCACGCCG | -0.106
AATCCGTC | -0.0275
ACACGCAG | 0.323
ACCTGCCT | -0.218
CCCCTCAA | -0.118
TATTCCAA | 0.224
AGGATTCG | 0.126
TGTAGCAA | -0.0217
ATTAGGAG | 0.26
CAATGGGG | 0.00495

Sequence | PBM E-score
ATTTATGC | 0.0089
CCGGCTGC | 0.314
CTCTAAGA | -0.00019
ATTGGAAG | 0.363
AAGGAACT | 0.0335
CGCTTTCA | -0.00233
AGCTCTAA | -0.108
GCTTCAAA | 0.192
CTGGCACA | -0.0796
GCGCACCC | -0.0278
CGGAAGGC | 0.00052
GAAGACGA | 0.198
CCCTGTAG | 0.107
TAGAGGAA | 0.396
CTAGAAGC | 0.154
ACCTGTAA | -0.0579
CAAGCCGA | -0.038
CAATTAGC | -0.0933
GGATTCAC | 0.159
CTCCCCGC | 0.196
CCGTTAGG | 0.0609
GTTCCTAA | 0.237
CAGGAATC | 0.394
ATCATCCG | -0.191
AGGGATCC | 0.286

Sequence | PBM E-score
ACTAGCGG | -0.0781
ACTTCGTA | 0.0106
CTCACACA | 0.1
TACCCGGA | -0.0492
ACCCAAAT | 0.233
AAAAGCCC | -0.194
GCTTCTAA | 0.116
TCTAAGAA | 0.0856
CGACGCCA | 0.157
AGGATTGA | 0.106
ACCAATGG | 0.0385
AAGAGGAA | 0.285
TCTTCTAA | 0.329
TCAGCTAA | -0.225
CCATCCGA | -0.0665
CCAGAAGA | 0.187
GTTAAATA | 0.0652
CTGTTGGA | 0.103
ATTACAGA | 0.053
GGGACCCA | 0.303
AAGGATGT | 0.0399
ATCCAAAC | -0.03
ATAGGGTC | -0.162
CGACGCAC | -0.0398
TACCACTA | 0.365

Sequence | PBM E-score
GCTACTCC | 0.0342
CCGGAAGC | 0.439
ATGTGGTC | -0.0553
AGGGATTG | 0.0467
GACAAACA | -0.0622
CTGGCTGC | 0.35
GAGTACCC | -0.0644
AAAAGCTA | -0.0743
ATAAGACG | 0.192
CTGCTTCC | 0.177
GGTATTCA | 0.0919
AGGCTGGA | -0.133
AGAGGATC | 0.024
TGATTCCA | 0.0933
ACTCCAAA | 0.116
AACTACTG | -0.0124
CAGCTGCA | -0.0536
ATATTTGA | 0.0958
ACTTAACC | -0.196
AAGCAACC | 0.0616
GGGCTCAC | -0.096
CCTTCGTA | 0.00994
AAAATCCA | -0.012
AGTGGTGC | 0.305
ACTAGTCG | 0.065

Sequence | PBM E-score
AACCAGTG | -0.195
TGAAACCA | 0.106
TTGTGAAA | 0.0169
AGGCGCCT | 0.321
GAGCCCCA | 0.169
AGGCTCCC | 0.24
CAGATACA | 0.0958
AGCATCCA | 0.457
TAAAGAAA | 0.162
AAAGGACG | 0.025
ATATAGAG | 0.133
AATGAGTA | 0.143
ACCTATAT | 0.194
ATTACTGC | -0.0604
AGATTCCC | 0.265
AATACAGG | 0.343
ATATGCTA | 0.115
CGTGGTGC | -0.0202
ATAGTGGG | 0.308
ATAATGGC | -0.00297
ACTCTAAC | 0.00366
ATCCACGA | 0.0269
TTCAGAAA | 0.12
CAAATCGG | 0.0561
ATGGTTGC | 0.274

Sequence | PBM E-score
AGATCGAT | -0.137
AAGCAGCC | 0.308
AAAGGAAG | 0.361
CTGATAAG | 0.0222
CGGATGCC | 0.404
ATTCCTGG | 0.165
ATTTTTTG | 0.228
TGATGCCA | -0.0459
AATAAGAA | 0.328
TCCTGTAA | 0.354
CGGCTGCA | 0.0568
ATCCACTC | 0.318
CACCAGAA | 0.15
GAGAAGAA | 0.0707
CGGTATCC | 0.282
AGGTGCCC | 0.395
TGCACCAA | -0.133
CTGGAAGA | 0.0722
ATTCCTGC | 0.048
AGCCACTG | 0.11
